This is a sample that favours compounds with a hit; in the whole collection about 3.8% have one here.
Ecoli rRNA inh: inhibits bacterial ribosomal RNA function over humanized ribosomes; E. coli WT GFP vs humanized-ribosome RFP mutants, fluorescence, 24 h; hits give low values; DMSO median 0, no signal -100; GFP signal change (wild-type ribosome), % (test concentration not listed); actives 1.6% (n = 350,000); AID 720706;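 active = significant combined selectivity score with lowered wild-type GFP, culture density cut under 30%, mutant RFP and density less affected; inactive = any of these conditions unmet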
proKLK7 act: activates the human kallikrein-7 zymogen; P49862; purified proKLK7, EDANS-DABCYL substrate fluorescence; 100% is mature enzyme control, 0% vehicle; activation, % at 7 µM; actives 0.9% (n = 370,000); AID 652039;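 active = activation above the mean of all tested compounds plus 3 SD, computed per campaign excluding outliers beyond control limits, cut at about 13% in these data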
Target sequence (P49862 whole entry, looked up): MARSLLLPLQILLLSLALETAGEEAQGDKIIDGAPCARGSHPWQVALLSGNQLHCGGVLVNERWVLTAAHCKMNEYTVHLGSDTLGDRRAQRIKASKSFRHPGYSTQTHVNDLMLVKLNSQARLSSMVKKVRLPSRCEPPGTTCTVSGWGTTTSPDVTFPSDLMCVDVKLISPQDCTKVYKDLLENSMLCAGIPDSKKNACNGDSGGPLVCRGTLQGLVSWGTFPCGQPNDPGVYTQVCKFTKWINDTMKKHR
ADAM10 inh: inhibits human ADAM10. O14672. inhibition, % at 7 µM. actives 0.62% (n = 370,000). recombinant ADAM10, EDANS/DABCYL FRET peptide cleavage, 3 h. AID 720582;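 active = inhibition above a per-campaign cutoff equal to the mean of compounds falling between control-based bounds plus 3 SD, cut at about 20% in these data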
ADAM17 inh: ADAM17 inhibition, QFRET primary screen. P78536. recombinant ADAM17, EDANS/DABCYL FRET peptide cleavage. inhibition, % at 6.95 µM. actives 0.83% (n = 370,000). AID 720648;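 active = inhibition above the mean of compounds lying between control limits plus 3 SD, set per campaign, cut at about 8.5% in these data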
FGF22 binding: binders of recombinant human FGF22 by thermal shift; AID 651658; actives 1.5% (n = 340,000); SYPRO orange fluorescence; percent of sucrose octasulfate shift, DMSO zero; activity (Tm shift, normalised), % at 9.99 µM; Q9HCT0;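 active = mean Tm shift, scaled 0 neutral to 100 positive control, at about 1.3% or above, every replicate too, limit read from the data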
Target sequence (Q9HCT0 whole entry, looked up): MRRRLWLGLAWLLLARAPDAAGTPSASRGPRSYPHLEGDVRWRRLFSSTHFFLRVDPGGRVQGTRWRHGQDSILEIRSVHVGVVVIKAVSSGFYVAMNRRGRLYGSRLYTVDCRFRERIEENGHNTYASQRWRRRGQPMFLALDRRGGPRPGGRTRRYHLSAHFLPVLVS
ADAM10 ctr: counter-screen for ADAM17 exosite inhibitors: inhibitors of human ADAM10. shares compounds with ADAM17 inh. recombinant ADAM10, EDANS/DABCYL FRET peptide cleavage, 3 h. inhibition, % at 6.95 µM. actives 47% (n = 2,900). AID 743256;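 active = mean inhibition over the triplicate runs exceeds the activity threshold set in the earlier primary screen, cut at about 20% in these data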
ADAM17 confirm: confirmation of inhibitors of human ADAM17; shares compounds with ADAM17 inh; recombinant ADAM17, EDANS/DABCYL QFRET peptide cleavage; inhibition, % at 6.95 µM; actives 65% (n = 2,900); AID 743257;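 active = mean inhibition across replicates above the hit cutoff set in the primary screen, cut at about 8.5% in these data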
Of the large screens only hits and unclear results are named; the others gave an inactive call (follow-up assays come after a bar, where shown).

O=C(C[C@@H]1C=C[C@H](NC(=O)c2cccnc2)[C@@H](CO)O1)NCc1ccncn1	none (no result: proKLK7 act, ADAM10 inh, ADAM17 inh, FGF22 binding)
CN(C)CC#Cc1ccc([C@@H]2[C@H]3CN(C(=O)Cc4cccnc4)CC(=O)N3[C@H]2CO)cc1	none (no result: proKLK7 act, ADAM10 inh, ADAM17 inh, FGF22 binding)
COc1ccc(NC(=O)N(C)C[C@@H]2Oc3ccc(NS(=O)(=O)c4ccc(Cl)cc4)cc3CC(=O)N([C@H](C)CO)C[C@@H]2C)cc1	none (no result: proKLK7 act, ADAM10 inh, ADAM17 inh)
CCCCCCCCn1cnc2c(N)c(C)c(C)cc21	ADAM17 inh 8.8 | ADAM10 ctr inactive | ADAM17 confirm 9.0
C[C@H]1CN([C@@H](C)CO)C(=O)c2cc(NS(=O)(=O)c3ccc(Cl)cc3)ccc2O[C@H]1CN(C)S(=O)(=O)c1ccc(F)cc1	none (no result: proKLK7 act, ADAM10 inh, ADAM17 inh)
NC(=O)c1ccsc1NC(=O)CSc1ccccc1F	none (no result: FGF22 binding)
c1coc(-c2ccnc3nc(-n4cccc4)nn23)c1	none
COc1ccc2c3c([nH]c2c1)[C@H](CO)N(C(=O)C1CCCC1)CC31CN(S(C)(=O)=O)C1	none (no result: proKLK7 act, ADAM10 inh, ADAM17 inh)
CCC(=O)N1C[C@H](O)COC[C@H]2O[C@@H](CC(=O)NCC3CCCCC3)CC[C@@H]21	none (no result: proKLK7 act, ADAM10 inh, ADAM17 inh)
C=C(C)COc1ccc(-c2n[nH]c(C)c2-c2ccc(Br)cc2)c(O)c1	ADAM17 inh 11 (no result: Ecoli rRNA inh, FGF22 binding) | ADAM10 ctr 22 | ADAM17 confirm 12
Cc1cc2cc(CN(CCCO)S(=O)(=O)c3cccc4nsnc34)c(=O)[nH]c2cc1C	ADAM17 inh 10.2 | ADAM10 ctr inactive | ADAM17 confirm inactive
Cc1ccc(S(=O)(=O)N(C)CC(O)Cn2c3ccccc3c3ccccc32)cc1 (centres undefined)	ADAM17 inh 11 (no result: Ecoli rRNA inh, FGF22 binding) | ADAM10 ctr 21 | ADAM17 confirm 11
C[C@@H]1CN([C@@H](C)CO)S(=O)(=O)c2ccc(-c3cccc(C#N)c3)cc2O[C@H]1CN(C)C(=O)Nc1cc(F)ccc1F	none (no result: proKLK7 act, ADAM10 inh, ADAM17 inh)
C(=C\c1ccccc1)/CN1CCN(C(c2cccc3ccccc23)c2nnnn2Cc2ccccc2)CC1 (centres undefined)	ADAM17 inh 11.9 | ADAM10 ctr 23.2 | ADAM17 confirm 9.6
O=C(c1ccc(F)cc1)N1CCCCN2[C@H](CO)[C@@H](c3ccc(-c4ccc(F)cc4)cc3)[C@H]2C1	none (no result: Ecoli rRNA inh, proKLK7 act, ADAM10 inh, ADAM17 inh)
O=S(=O)(c1ccc(F)cc1)N(CCO)CC(O)Cn1c2ccccc2c2ccccc21 (centres undefined)	ADAM17 inh 9.0 (no result: Ecoli rRNA inh, FGF22 binding) | ADAM10 ctr inactive | ADAM17 confirm inactive
O=c1cc(CO)oc(CN2CCCC2)c1O	none (no result: Ecoli rRNA inh, FGF22 binding)
COCCNC(=O)c1ccccc1NS(=O)(=O)c1ccc(Br)s1	none (no result: Ecoli rRNA inh, FGF22 binding)
COc1cccc(C2CC(c3cccs3)Nc3ncnn32)c1 (centres undefined)	none (no result: Ecoli rRNA inh, FGF22 binding)
COc1ccc(C2=NN(C(=O)CSC3=NN4CCCC(=O)N=C4S3)C(c3cccc(OC)c3OC)C2)cc1 (centres undefined)	ADAM17 inh 10 | ADAM10 ctr inactive | ADAM17 confirm inactive
COc1cccc(C(Nc2ccccn2)c2oc(CO)cc(=O)c2O)c1 (centres undefined)	ADAM17 inh 13 | ADAM10 ctr 27 | ADAM17 confirm 29
OC(c1ccc(F)c(F)c1)c1ncc(-c2cccc(C(F)(F)F)c2)[nH]1 (centres undefined)	none
COc1ccc(C2=NS(=O)(=O)N(C)C(C(=O)Nc3ccc(C)cc3)=C2)cc1	ADAM17 inh 8.9 | ADAM10 ctr inactive | ADAM17 confirm 14
COc1ccc(-c2cc(-c3n[nH]c(=S)n3-c3cccc4ccccc34)[nH]n2)cc1	ADAM17 inh 8.7 | ADAM10 ctr inactive | ADAM17 confirm inactive
COC(=O)[C@]12C[C@H](CC(=O)N3CCN(C(=O)c4ccco4)CC3)C(=O)N(Cc3ccc(Cl)cc3Cl)C1=C[C@H](COCc1ccccc1)O[C@@H]2C	ADAM17 inh 12.6 (no result: Ecoli rRNA inh, FGF22 binding) | ADAM10 ctr inactive | ADAM17 confirm 10.1
COc1cccc(-c2noc(C(C)n3nc(C)c([N+](=O)[O-])c3C)n2)c1 (centres undefined)	ADAM17 inh 13 (no result: Ecoli rRNA inh, FGF22 binding) | ADAM10 ctr inactive | ADAM17 confirm inactive
